Assay outcomes: PubChem BioAssay, National Center for Advancing Translational Sciences (NCATS)
ATXN viability – Viability Counterscreen for Primary qHTS for Inhibitors of ATXN expression; Potency, µM (doses to about 56.7 µM), actives largely listed as cytotoxic; 400,000 compounds, 0.49% hits; S2 cells (HEK-293 line with an ATXN2-luciferase reporter) viability, CellTiter-Fluor protease fluorescence, 24 h; further: nearly all actives have a fitted effect of over 40% in size
Nrf2 block – Nrf2 qHTS screen for inhibitors; A549 ARE-Fluc reporter, luciferase luminescence, 18-24 h; Potency, µM (titrated, usually from 46 µM), without a hit: at the top dose activity change, negative = inhibition, hits mostly inhibitors; 360,000 compounds, 2.1% hits; AID 504444, 2011; further: on the % scale 0 is the no-effect control and ±100 the full control effect; nearly all actives have a fitted effect of over 60% in size
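Nrf2 activity is the BugLite luminescence, read 15 min after reagent at room temperature, following CellTiter-Fluor cytotoxicity readout (30 min, 37C). Compound titrations were applied for 18-24 h to 5000 A549 ARE_Fluc cells/well in 5% FBS OPTI-MEM.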
ATXN2 expr inh – Primary qHTS for Inhibitors of ATXN expression. HEK-293 ATXN2-luciferase reporter, luminescence, 24 h. Potency, µM (highest dose often 57 µM), for the others: at the highest dose activity change, negative = inhibition, actives largely listed as inhibitors. 360,000 compounds, 0.72% hits; further: on the % scale 0 is the no-effect control and ±100 the full control effect; nearly all actives have a fitted effect of over 55% in size
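qHTS (up to 57 uM final) was run with 24 h compound exposure of reporter cells at 37 °C. Each well was multiplexed: SteadyGlo luminescence measured ATXN2-luciferase expression after a fluorogenic Gly-Phe-AFC viability readout (25 uM final).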
TGFb inhibitor – qHTS for Inhibitors of TGF-b; HepG2 CAGA-GFP TGF-b/SMAD3 reporter, GFP fluorescence, 18 h; TGF-beta stimulated, 500 pg/mL final; Potency, µM (doses to about 46.1 µM), without a hit: at the highest dose activity, negative = inhibition, actives largely listed as inhibitors; 410,000 compounds, 1.2% hits; further: on the % scale 0 is the no-effect control and ±100 the full control effect; nearly all actives have a fitted effect of over 65% in size
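HEPG2 CAGA-GFP, 1000 cells/well; 2 h settle, 37 C; cpd via pin tool; TGF-b 500 pg/mL final; 18 h, 37 C; GFP imaging ex488/em500-530; %Activity normalised to -TGF-b and +DMSO controls; CRC fit, curve class.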
A549 viability – Nrf2 qHTS screen for inhibitors: counterscreen for cytotoxicity; A549 ARE-Fluc cells, CellTiter-Fluor viability, 18-24 h; Potency, µM (top dose mostly 46 µM), for the others: top-dose activity change, negative = cytotoxicity, actives largely listed as inhibitors; 390,000 compounds, 0.16% hits; further: on the % scale 0 is the no-effect control and ±100 the full control effect
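A549 ARE-Fluc cells in 5% FBS OPTI-MEM, 5000 cells/well, rested 2 h then exposed to compounds in concentration-response for 18-24 h at 37 °C. Viability by CellTiter-Fluor fluorescence (Ex 405/Em 525) after 30 min; luciferase luminescence (BugLite, 15 min, RT) read afterwards.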
HepG2 viability – qHTS for Inhibitors of TGF-b: Cytotox Counterscreen | HepG2 CAGA-GFP viability, ATP luminescence, 18 h | Potency, µM (top dose mostly 46.1 µM), without a hit: at the top dose activity change, negative = cytotoxicity, hits mostly cytotoxic | 410,000 compounds, 0.76% hits | AID 588856, 2011
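HepG2 CAGA-GFP cells (1000/well, DMEM with 1% FBS) received compound, then TGF-beta at 500 pg/mL final, and were incubated 18 hours at 37 degrees C. Viability was read by CellTiter-Glo luminescence. Media-only wells were set as complete cell-killing and DMSO as no toxicity.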
The depositor's hits bear a star; i = inactive; ? = inconclusive; . = no result given; [ ] = remark or other dose. An excerpt weighted towards active compounds, which were near 3.8% of everything screened. The call rests on the fitted dose curve; in most records, active means well fitted curve in the direction sought with a large enough effect; inconclusive means small, poorly fitted or top-dose-only effect, or another doubt; inactive means no such curve, though single readings can be large; an effect the other way counts as inactive or inconclusive. Potency means the concentration at half of the fitted maximal effect.

SMILES | ATXN viability | Nrf2 block | ATXN2 expr inh | TGFb inhibitor | A549 viability | HepG2 viability
Cc1cc(SCC(=O)N/N=C/c2ccc(O)c(O)c2)nc2ccccc12 | ? | 24% | -10% | -24% | -8% | -21%
O=C(Nc1ccc(Oc2ccccc2)nc1)C1CCN(Cc2ccco2)CC1 | i | -28% | -8% | -27% | 3% | -10%
Cc1ccc([N+](=O)[O-])cc1N(CC(=O)Nc1ccc(S(=O)(=O)Nc2cccc(C(F)(F)F)c2)cc1)S(C)(=O)=O | i | 21µM* | ? | -94% | ? | -91%
O=C(C1CC=CCC1)N1CCN(C(=O)C2CC=CCC2)CC1 (stereo unspecified) | i | 1% | -2% | 23% | 2% | 2%
Cn1c(C(=O)NCc2ccccc2Cl)cc2sc(Cl)cc21 | . | ? | . | . | -5% | -26%
CCOC(=O)c1c(CN2CCN(C)CC2)n(C)c2cc(Br)c(OC)cc12 | i | -28% | -24% | 14% | -28% | 11µM*
COc1ccc(NC(=O)Nc2cc(F)ccc2C)cc1 | i | 21µM* | 1% | -21% | -9% | -3%
COc1cc(OC)c2c(-c3ccccc3)cc(=O)oc2c1C(CCN1CCOCC1)c1ccc(N(C)C)cc1 (stereo unspecified) | ? | ? | -12% | ? | ? | -41%
Cn1nc(C(=O)NCc2ccc(F)cc2)c2c1-c1ccccc1S(=O)(=O)C2 | i | 10µM* | 0% | 8% | -10% | 2%
S=C(Nc1ccc(Nc2ccccc2)cc1)Nc1ccccn1 | i | 21µM* | -35% | ? | ? | -3%
CC1=C(C(=O)OCc2ccc3c(c2)OCO3)C(c2ccccc2)NC(=O)N1 (stereo unspecified) | i | 8.2µM* | ? | 3% | -2% | -10%
Cc1nonc1C(=O)N1CCCC(Nc2ccc(C(C)C)cc2)C1 (stereo unspecified) | i | 6% | . | -11% | 4% | -19%
COc1ccc(OC)c(NC(=O)CS(=O)(=O)Cc2ccccc2)c1 | i | 0% | 2% | 20% | 1% | 14%
CC(C)[C@H](NC(=O)N1CCn2c1nc1ccccc12)C(=O)NC1CCCCC1 | i | 21µM* | -2% | -19% | ? | -7%
CCC(Sc1nc(=O)cc(N)n1-c1cccc(C)c1)C(=O)Nc1cc(C)on1 (stereo unspecified) | i | -8% | -7% | 3.5µM* | -3% | -7%
COc1ccc2c(CNCc3ccco3)c(C(=O)O)n(Cc3ccccc3)c2c1 | ? | 7% | -15% | 0% | ? | 0%
COC(=O)N/N=C/c1cc(N=Nc2ccccc2Cl)ccc1O | ? | -18% | -19% | 7% | ? | 2%
CN(C)CCCNc1nc2cc(-c3ccsc3)sc2c(=O)n1C | i | . | -33% | -20% | . | 1%
COc1ccccc1N1CCN(C(=O)CCC(=O)N2CCN(c3ccc(F)cc3)CC2)CC1 | i | ? | -32% | ? | -6% | -18%
CN(Cc1cnc2nc(N)nc(N)c2n1)c1ccc(C(=O)NC(CCC(=O)O)C(=O)O)cc1C(F)(F)F (stereo unspecified) | i | ? | ? | -25% | -19% | -63%
COc1ccc(OC)c(CNS(=O)(=O)c2ccc(-c3cc(C(F)(F)F)on3)s2)c1 | . | 16µM* | . | -11% | -5% | -31%
O=C(Cn1nnc(-c2ccc(CN3CCOCC3)cc2)n1)N(c1ccccc1)c1ccccc1 | i | -41% | -28% | -7% | 0% | -2%
CC(C)C[C@H]1CN([C@@H](Cc2ccccc2)CN2CCC[C@@H]2CN2C(=O)C(=O)NC[C@@H]2Cc2ccccc2)C(=O)C(=O)N1CC1CCCCC1 | 20µM* | . | ? | 8.9µM* | . | 20µM*
Cc1c(Cl)cccc1-c1ccc(/C=C(\C#N)c2nc3ccccc3[nH]2)o1 | . | ? | 8% | 6.3µM* | ? | 7.9µM*
Cc1ccc(C)c(Nc2nc3c(S(=O)(=O)c4ccc(C(C)C)cc4)nnn3c3ccsc23)c1 | . | 16µM* | . | -14% | ? | -19%
SMILES | ATXN viability | Nrf2 block | ATXN2 expr inh | TGFb inhibitor | A549 viability | HepG2 viability
O=C(COC(=O)c1cc([N+](=O)[O-])ccc1N1CCOCC1)Nc1cccc(F)c1 | i | ? | -21% | -8% | 4.6µM* | -8%
CC(=O)Nc1ccc(NC(=O)c2nc(S(=O)(=O)Cc3ccc(F)cc3)ncc2Cl)cc1 | . | ? | . | 2.8µM* | ? | 4µM*
CN(C)CC/C=C1\c2ccccc2Sc2cc(F)c(Cl)cc21 | ? | 4% | -18% | ? | 2% | -42%
COC(=O)Cn1c(SCCOc2ccccc2Cl)nc2ccccc21 | i | 23µM* | 6% | -26% | -10% | -11%
Cc1ccccc1Nc1c(-c2ccncc2)nc2ccc(Cl)cn12 | ? | ? | -4% | 16µM* | 7% | 18µM*
O=C(Nc1ccccn1)c1cc2ccccc2o1 | i | ? | 16µM* | 0% | 0% | 7.9µM*
CCN1C[C@@H]2[C@@H]3C(=O)N(C)C(=O)[C@@H]3[C@](Cc3ccccc3)(C1=O)N2C(=O)c1ccc(F)cc1 | i | 3% | 3% | 8% | -3% | 27%
C(=C\c1ccccn1)/c1ccncc1 | i | 11% | . | -8% | -3% | 0%
CN(C)C(=O)c1ccc(NC(=O)c2cccc(S(=O)(=O)N3CCCCCC3)c2)cc1 | ? | ? | . | -24% | -2% | -41%
CCn1c(CN2CCOCC2)nc2cc(NC(=O)c3ccc([N+](=O)[O-])cc3)ccc21 | i | 9.2µM* | -8% | -21% | 0% | -9%
Cc1ccoc1C(=O)Nc1ccc(CC(=O)O)cc1 | i | 1µM* | ? | -3% | -8% | -33%
CN1/C(=C\C(=O)C[n+]2ccc3ccccc3c2)C(C)(C)c2ccccc21 | ? | 10µM* | 0% | -21% | ? | -20%
COc1ccccc1Nc1nn2c(=O)c3ccc(C(=O)NCc4cccs4)cc3nc2s1 | . | . | . | -16% | 7.3µM* | -6%
CCOCCCNC(=S)N1C2CCC1CC(NC(=O)NC13CC4CC(CC(C4)C1)C3)C2 (stereo unspecified) | i | 0% | -3% | 0% | 6% | 3%
COc1cccc(NC(=O)COc2coc(CN3CCc4ccccc4C3)cc2=O)c1 | i | 0% | -1% | 6% | 7% | 4%
